Assay results as given in ChEMBL document CHEMBL5308541, “MAIP: An Open-Source Tool to Enrich High-Throughput Screening Output and Identify Novel, Druglike Molecules with Antimalarial Activity” (ACS Med Chem Lett, 2023).
Screen size: about 4,800 compounds; about 420 (8.8%) showed an effect of 50% or more. Only a selection was taken, and strong results are over-represented in it overall.

test system: Plasmodium falciparum; assay: Confirmatory screen in NF54 nanoGlo assay, in single point, at 2uM, 72h; assay type: functional, Erythrocyte; conditions: timepoint 72 hour

SMILES | % Inhibition
CN1CCC(N(C)c2ccccc2CNC[C@@H](O)c2cccc(Cl)c2)CC1 | 23%
O[C@@H](CNCc1ccc2c(c1)CCO2)c1ccc(F)c(F)c1 | 61%
CN1CCN(c2ccc(C(F)(F)F)cc2NCc2cnc[nH]2)CC1 | 62%
CN(C)CC12CNCC1CN(c1ccnc3cc(Cl)ccc13)C2 (stereo not drawn) | 98%
Cc1ccc(CNc2ncnc(N)c2Cl)c(N2CCCC2)n1 | 50%
Fc1ccc(N2CC[C@H](CN3CCC(c4c[nH]c5ccccc45)(c4c[nH]c5ccccc45)CC3)C2)cc1 | 97%
CC(C)(C)c1ccc(CNC[C@H](O)c2ccc(F)cc2F)cc1 | 95%
CN1C2CCC1CC(OC(=O)C1CCC(C(=O)OC3CC4CCC(C3)N4C)(c3ccccc3)c3ccccc31)C2 (stereo not drawn) | 49%
